Source: PubChem (several laboratories)
Sampled rows, rich in hits. Any-hit rate of the full collection: about 4%.
ADAM17 inh – inhibitors of human ADAM17. recombinant ADAM17, EDANS/DABCYL FRET peptide cleavage. inhibition, % at 6.95 µM. actives 0.83% (n = 370,000). AID 720648;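 active = inhibition above the mean of compounds lying between control limits plus 3 SD, set per campaign, cut at about 8.5% in these data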
Target sequence (P78536 215-824 limits assumed): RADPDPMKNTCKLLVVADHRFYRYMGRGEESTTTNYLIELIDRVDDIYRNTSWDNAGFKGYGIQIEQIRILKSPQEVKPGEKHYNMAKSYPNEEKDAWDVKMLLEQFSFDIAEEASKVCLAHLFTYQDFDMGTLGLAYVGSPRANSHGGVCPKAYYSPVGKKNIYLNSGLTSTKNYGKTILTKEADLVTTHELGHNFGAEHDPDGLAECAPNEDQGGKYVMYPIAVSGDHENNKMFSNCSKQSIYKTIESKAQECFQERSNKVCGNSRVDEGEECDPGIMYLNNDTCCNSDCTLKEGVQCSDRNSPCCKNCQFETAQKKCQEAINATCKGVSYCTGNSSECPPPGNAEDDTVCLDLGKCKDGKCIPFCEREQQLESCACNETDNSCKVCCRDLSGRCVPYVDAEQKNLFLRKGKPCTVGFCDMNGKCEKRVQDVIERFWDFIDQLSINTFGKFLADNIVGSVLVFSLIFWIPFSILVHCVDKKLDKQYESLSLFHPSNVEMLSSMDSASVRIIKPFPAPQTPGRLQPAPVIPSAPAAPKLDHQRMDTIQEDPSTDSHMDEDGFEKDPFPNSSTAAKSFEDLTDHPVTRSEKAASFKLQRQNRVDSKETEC
ADAM10 inh – ADAM10 inhibition, QFRET primary screen; recombinant ADAM10, EDANS/DABCYL FRET peptide cleavage, 3 h; actives 0.62% (n = 370,000); inhibition, % at 7 µM; O14672;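 active = inhibition above a per-campaign cutoff equal to the mean of compounds falling between control-based bounds plus 3 SD, cut at about 20% in these data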
GRIN3A LBD mod – modulates the human NR3A ligand-binding domain | NR3A LBD differential scanning fluorimetry, Tm shift; 0% = protein alone, 100% = glycine-bound protein | Tm shift relative to glycine control, % at 25 µM | actives 2.5% (n = 340,000) | AID 1259313;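 active = melting temperature shift of at least 10% of the positive control shift, at one fixed dose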
aDG glyco up – increases alpha dystroglycan glycosylation | Pro5-aDG cells, alpha-DG glycosylation AlphaScreen (IIH6); 0% Pro5, 100% B10-LARGE cell signal | activation, % at 10 µM | actives 0.22% (n = 360,000) | AID 624168;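 active = activation of at least 8% versus controls, or a plate z-score of at least 8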;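 also: Pro5 are CHO cells carrying HIG-tagged alpha-DG that lacks glycosylation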
FAS-TE inh – FAS thioesterase (human) inhibition. P49327. AID 602261. inhibition, % at 15 µM. actives 0.67% (n = 360,000). recombinant FAS-TE, OMFH fluorogenic substrate, fluorescence endpoint;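 active = compounds whose normalised, plate-corrected inhibition of enzyme fluorescence in the single-dose primary screen is 50% or more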
Hits are given with their value; - = inactive; . = no result shown.

SMILES	ADAM17 inh	ADAM10 inh	GRIN3A LBD mod	aDG glyco up	FAS-TE inh
CCn1nc(C)c(C2C(C#N)=C(N)OC3=C2C(=O)CCC3)c1C (configuration not stated)	-	-	-	-	-
COc1cc(/C=C2/C(=N)N3C=CSC3=NC2=O)ccc1OCCCOc1ccccc1C	-	-	18	-	-
O=C(COc1ccc(Br)cc1Cl)NC(=O)NC1CCCC1	-	-	-	-	-
COc1ccc(C2CC(c3cccc(F)c3)=NN2c2ccc(S(N)(=O)=O)cc2)cc1 (configuration not stated)	-	-	36.8	-	-
Cc1ccccc1OCC(=O)Nc1ccccc1N1CCOCC1	-	-	-	-	-
CCN(CC)C(=O)CSc1nc2c(sc(=S)n2-c2ccccc2)c(=O)n1-c1ccc(OC)cc1OC	-	-	12	-	-
CN(C)c1ccc(/C=N/NC(=O)c2cc(-c3ccc4c(c3)OCO4)n[nH]2)cc1	-	-	12.4	-	-
Cc1cccc2cc(CN(CC3CCCO3)C(=S)NCc3ccco3)c(=O)[nH]c12 (configuration not stated)	-	-	13.0	-	-
COc1ccc(Br)c(C(=O)OCC(=O)Nc2cc(C)on2)c1	-	-	.	-	-
O=C(Cc1ccc(Br)cc1)Nc1ccccc1Sc1ccccc1	-	-	18.9	-	-
Cc1c(N=Nc2c(-c3ccc([N+](=O)[O-])cc3)[nH]n(C(N)=S)c2=O)cccc1[N+](=O)[O-]	-	-	24.9	-	-
COc1ccc(Nc2cc(=O)n(C3CCCCC3)c(=O)[nH]2)c(OC)c1	-	-	-	-	-
CCOC(=O)c1ccc(NC(=S)NN)cc1	-	-	-	-	-
COc1ccccc1/C=C/C(=O)OCC(=O)c1c[nH]c2ccccc12	-	-	11	-	-
CNC(=O)COc1ccccc1C(=O)Nc1ccc2c(c1)oc1ccccc12	-	-	-	-	-
Cc1cc(OCc2nnc(SC(C)C(=O)O)n2Cc2ccccc2)ccc1Cl (configuration not stated)	-	-	-	-	-
COc1ccc(/C=C/C(=O)Nc2ccccc2C(=O)O)cc1	-	-	19.6	-	-
C=CC[n+]1c(-c2ccc(Cl)cc2Cl)csc1Nc1ccc(NC(C)=O)cc1	-	26.8	-	-	-
CC1(C)CC(NC(=O)COc2ccc(Cl)cc2Cl)CC(C)(C)N1	-	-	-	-	-
CC(NS(=O)(=O)c1cccc(Cl)c1)C(=O)Nc1ccc(-c2nc3ccccc3s2)cc1 (configuration not stated)	-	-	30	-	-
O=C(Nc1ccc(-c2csc(Nc3cccc(C(F)(F)F)c3)n2)cc1)c1cc([N+](=O)[O-])cc(C(F)(F)F)c1	-	-	21	-	-
COc1cc(C2C3C(=O)N(Cc4ccccc4)C(=O)C3ON2c2ccccc2)cc(OC)c1OC (configuration not stated)	-	-	-	-	-
CC1(C(=O)OCC(=O)Nc2ccc(C(N)=O)cc2)CC1(Cl)Cl (configuration not stated)	-	-	-	-	-
CN(C)CCNC=C(C(=O)Nc1ccc(Cl)cc1Cl)C(=O)Nc1ccc(Cl)cc1Cl	-	-	13	-	-
COc1ccc(/C=N/NC(=O)c2ccc(O)cc2O)cc1CSc1ccccn1	-	-	21	-	-
SMILES	ADAM17 inh	ADAM10 inh	GRIN3A LBD mod	aDG glyco up	FAS-TE inh
O=C(CCN1CCCCCC1)Nc1ccc(F)c(F)c1	-	-	673	-	-
O=c1[nH]c(SCc2cccc(Cl)c2)nc2ccccc12	-	-	-	-	-
NS(=O)(=O)c1ccc(N2N=C(c3ccccc3)CC2c2ccc(F)cc2)cc1 (configuration not stated)	-	-	-	-	-
CCN(CC)S(=O)(=O)c1ccc(-c2ccc(S(=O)(=O)N(CC)CC)cc2)cc1	-	-	-	-	-
O=S(=O)(NCc1ccncc1)c1ccc(Br)s1	-	-	-	8.9	-
O=[N+]([O-])c1ccc(Nc2ccccc2F)nc1	-	-	27	-	-
CC(=O)Nc1cc(S(=O)(=O)Nc2ccccc2)c(C)cc1C	-	-	-	-	-
COC(=O)[C@H](CCSC)NC(=O)Nc1ccc(C(C)C)cc1	-	-	-	-	-
COc1ccc(Nc2nc(-c3ccccc3)nc3ccccc23)cc1	-	-	34.2	-	-
Cc1[nH]n(C(N)=S)c(=O)c1N=Nc1cc(-c2ccc(Br)cc2)[nH]n1	-	-	24.2	-	-
CN(c1ccccc1)S(=O)(=O)c1cccc(C(=O)Nc2nccs2)c1	-	-	-	-	-
O=C(CCCN1C(=O)/C(=C/c2cccs2)SC1=S)Nc1cc([N+](=O)[O-])ccc1O	-	-	-	-	-
